In the supplement of paper PMC11732987, “Enantioselective OTUD7B fragment discovery through chemoproteomics screening and high-throughput optimisation” (Communications Chemistry, 2025):

Experiments:
Experiment in all cases: log2 ratio of Biotin-Ahx-Ub-VS probe labelling (fragment/DMSO); higher = less target engagement (more negative = stronger competition), active = hit call of the paper (q ≤ 0.05, log2 ratio ≤ -1)
Settings in all cases: compound concentration: 200 uM; treatment time: 3 h
USP34 = USP34 (UniProt Q70CQ2)
Procedure, shortened: (§1)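 Global-median-normalised Spectronaut label-free quantities were compared by unpaired t-test, and values are average log2 ratios of fragment over vehicle. Only proteins with ≥2 unique peptides were used. HEK293T lysate (495 µg per sample) was treated in triplicate with fragment at 200 µM or vehicle for 3 h and then with Biotin-Ahx-Ub-VS at 0.5 µM final for 1 h. Labelled DUBs were then NeutrAvidin-enriched, digested with LysC and trypsin, and run by diaPASEF LC-MS/MS.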

USP36 = target: T1, USP36 (UniProt Q9P275)
T1 sequence (whole entry): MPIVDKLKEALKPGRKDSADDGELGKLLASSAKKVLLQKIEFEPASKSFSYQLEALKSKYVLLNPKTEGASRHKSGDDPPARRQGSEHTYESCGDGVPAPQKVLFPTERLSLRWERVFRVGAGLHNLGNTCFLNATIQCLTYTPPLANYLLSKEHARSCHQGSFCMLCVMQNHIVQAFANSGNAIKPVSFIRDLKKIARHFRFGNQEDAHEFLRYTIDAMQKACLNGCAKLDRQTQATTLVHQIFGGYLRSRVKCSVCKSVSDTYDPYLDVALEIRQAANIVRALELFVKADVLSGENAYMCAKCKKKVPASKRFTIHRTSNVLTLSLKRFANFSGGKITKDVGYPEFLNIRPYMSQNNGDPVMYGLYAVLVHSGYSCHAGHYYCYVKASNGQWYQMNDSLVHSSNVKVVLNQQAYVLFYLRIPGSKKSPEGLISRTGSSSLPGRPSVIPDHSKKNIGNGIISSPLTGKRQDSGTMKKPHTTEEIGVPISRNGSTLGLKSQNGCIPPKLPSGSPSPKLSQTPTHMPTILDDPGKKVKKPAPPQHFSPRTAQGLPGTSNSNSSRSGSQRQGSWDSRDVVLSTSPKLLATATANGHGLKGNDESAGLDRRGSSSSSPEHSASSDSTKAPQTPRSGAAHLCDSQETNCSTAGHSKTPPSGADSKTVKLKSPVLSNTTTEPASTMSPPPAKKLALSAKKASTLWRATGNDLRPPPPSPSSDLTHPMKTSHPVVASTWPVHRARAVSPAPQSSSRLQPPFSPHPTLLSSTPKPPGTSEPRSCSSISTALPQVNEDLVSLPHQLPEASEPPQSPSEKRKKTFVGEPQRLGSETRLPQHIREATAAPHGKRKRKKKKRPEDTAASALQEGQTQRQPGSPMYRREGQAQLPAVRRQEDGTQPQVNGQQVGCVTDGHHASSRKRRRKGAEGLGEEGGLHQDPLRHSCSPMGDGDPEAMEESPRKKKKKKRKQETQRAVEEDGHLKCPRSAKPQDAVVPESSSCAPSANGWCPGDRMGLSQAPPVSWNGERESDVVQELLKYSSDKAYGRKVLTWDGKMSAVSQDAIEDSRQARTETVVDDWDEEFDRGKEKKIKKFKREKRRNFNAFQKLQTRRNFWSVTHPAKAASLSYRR
Procedure, shortened: as §1

USP38 = target: T2, USP38 (UniProt Q8NB14)
T2 sequence (whole entry): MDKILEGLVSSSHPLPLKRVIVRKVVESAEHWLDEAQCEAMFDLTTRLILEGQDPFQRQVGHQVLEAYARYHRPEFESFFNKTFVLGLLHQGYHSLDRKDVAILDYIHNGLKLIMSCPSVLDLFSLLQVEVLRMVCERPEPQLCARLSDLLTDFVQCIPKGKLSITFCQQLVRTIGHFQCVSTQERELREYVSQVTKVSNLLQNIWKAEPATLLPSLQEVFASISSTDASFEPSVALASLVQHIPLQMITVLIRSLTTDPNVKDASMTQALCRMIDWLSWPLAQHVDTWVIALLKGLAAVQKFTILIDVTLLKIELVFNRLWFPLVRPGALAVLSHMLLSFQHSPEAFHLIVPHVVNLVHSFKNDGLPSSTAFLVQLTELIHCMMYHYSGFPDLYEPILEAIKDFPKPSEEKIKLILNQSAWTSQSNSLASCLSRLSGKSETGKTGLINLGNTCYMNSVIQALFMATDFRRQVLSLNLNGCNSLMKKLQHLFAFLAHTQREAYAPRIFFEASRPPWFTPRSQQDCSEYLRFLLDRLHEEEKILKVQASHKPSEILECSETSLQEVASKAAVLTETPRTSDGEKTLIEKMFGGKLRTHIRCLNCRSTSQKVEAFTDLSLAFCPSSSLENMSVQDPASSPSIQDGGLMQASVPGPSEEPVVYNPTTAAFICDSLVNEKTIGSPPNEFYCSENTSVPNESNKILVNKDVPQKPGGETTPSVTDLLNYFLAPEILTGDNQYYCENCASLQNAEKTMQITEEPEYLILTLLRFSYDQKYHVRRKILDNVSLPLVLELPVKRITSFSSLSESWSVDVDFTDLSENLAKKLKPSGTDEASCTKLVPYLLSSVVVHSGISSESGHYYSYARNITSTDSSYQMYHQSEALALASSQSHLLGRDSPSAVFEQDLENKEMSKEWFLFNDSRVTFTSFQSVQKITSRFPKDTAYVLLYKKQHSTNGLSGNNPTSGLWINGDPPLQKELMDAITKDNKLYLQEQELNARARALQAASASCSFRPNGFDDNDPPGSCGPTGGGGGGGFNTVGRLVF
Procedure, shortened: as §1

USP39 = target: T3, USP39 (UniProt Q53GS9)
T3 sequence (whole entry): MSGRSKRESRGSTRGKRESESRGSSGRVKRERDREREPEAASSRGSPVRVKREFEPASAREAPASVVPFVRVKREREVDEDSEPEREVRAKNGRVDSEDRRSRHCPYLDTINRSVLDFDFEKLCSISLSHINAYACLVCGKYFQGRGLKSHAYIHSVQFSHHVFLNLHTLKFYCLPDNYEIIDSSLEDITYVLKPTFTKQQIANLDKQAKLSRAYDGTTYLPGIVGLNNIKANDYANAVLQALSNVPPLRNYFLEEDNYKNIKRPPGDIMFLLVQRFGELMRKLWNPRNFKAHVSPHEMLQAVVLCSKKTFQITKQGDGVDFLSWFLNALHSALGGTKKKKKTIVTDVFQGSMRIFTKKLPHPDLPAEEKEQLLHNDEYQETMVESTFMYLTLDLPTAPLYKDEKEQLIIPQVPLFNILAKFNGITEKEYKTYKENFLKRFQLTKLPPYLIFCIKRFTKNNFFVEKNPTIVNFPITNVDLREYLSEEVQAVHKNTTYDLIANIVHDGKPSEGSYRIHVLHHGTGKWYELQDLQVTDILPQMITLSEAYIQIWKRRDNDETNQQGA
Procedure, shortened: as §1

USP4 = target: T4, USP4 (UniProt Q13107)
T4 sequence (whole entry): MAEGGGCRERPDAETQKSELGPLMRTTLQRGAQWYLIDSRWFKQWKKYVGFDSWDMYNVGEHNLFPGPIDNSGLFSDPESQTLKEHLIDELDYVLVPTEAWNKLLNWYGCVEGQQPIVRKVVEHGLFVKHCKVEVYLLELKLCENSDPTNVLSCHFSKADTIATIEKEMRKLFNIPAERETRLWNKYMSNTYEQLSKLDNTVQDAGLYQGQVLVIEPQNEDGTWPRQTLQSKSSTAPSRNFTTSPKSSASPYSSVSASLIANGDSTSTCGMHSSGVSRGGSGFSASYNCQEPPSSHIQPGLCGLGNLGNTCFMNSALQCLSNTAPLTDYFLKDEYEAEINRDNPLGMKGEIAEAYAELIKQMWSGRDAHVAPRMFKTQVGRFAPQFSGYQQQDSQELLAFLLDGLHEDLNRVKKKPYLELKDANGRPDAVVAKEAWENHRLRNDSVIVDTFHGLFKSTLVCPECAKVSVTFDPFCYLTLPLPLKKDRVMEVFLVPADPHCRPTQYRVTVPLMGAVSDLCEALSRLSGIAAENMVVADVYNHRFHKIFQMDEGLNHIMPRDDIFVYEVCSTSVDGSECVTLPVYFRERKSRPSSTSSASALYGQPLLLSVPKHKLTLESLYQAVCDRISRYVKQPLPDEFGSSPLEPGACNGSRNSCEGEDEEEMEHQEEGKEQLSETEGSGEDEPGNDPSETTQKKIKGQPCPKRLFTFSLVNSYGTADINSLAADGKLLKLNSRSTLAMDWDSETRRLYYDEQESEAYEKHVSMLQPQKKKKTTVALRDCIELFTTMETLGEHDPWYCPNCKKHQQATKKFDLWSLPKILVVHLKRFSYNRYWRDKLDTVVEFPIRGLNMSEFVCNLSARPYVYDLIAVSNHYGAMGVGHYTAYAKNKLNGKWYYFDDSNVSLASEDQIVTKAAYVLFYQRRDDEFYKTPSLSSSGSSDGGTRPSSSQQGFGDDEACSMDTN
Procedure, shortened: as §1

Measured: log2 ratio of Biotin-Ahx-Ub-VS probe labelling

Sequence of USP34 (Q70CQ2 whole entry, the tested form may be a part): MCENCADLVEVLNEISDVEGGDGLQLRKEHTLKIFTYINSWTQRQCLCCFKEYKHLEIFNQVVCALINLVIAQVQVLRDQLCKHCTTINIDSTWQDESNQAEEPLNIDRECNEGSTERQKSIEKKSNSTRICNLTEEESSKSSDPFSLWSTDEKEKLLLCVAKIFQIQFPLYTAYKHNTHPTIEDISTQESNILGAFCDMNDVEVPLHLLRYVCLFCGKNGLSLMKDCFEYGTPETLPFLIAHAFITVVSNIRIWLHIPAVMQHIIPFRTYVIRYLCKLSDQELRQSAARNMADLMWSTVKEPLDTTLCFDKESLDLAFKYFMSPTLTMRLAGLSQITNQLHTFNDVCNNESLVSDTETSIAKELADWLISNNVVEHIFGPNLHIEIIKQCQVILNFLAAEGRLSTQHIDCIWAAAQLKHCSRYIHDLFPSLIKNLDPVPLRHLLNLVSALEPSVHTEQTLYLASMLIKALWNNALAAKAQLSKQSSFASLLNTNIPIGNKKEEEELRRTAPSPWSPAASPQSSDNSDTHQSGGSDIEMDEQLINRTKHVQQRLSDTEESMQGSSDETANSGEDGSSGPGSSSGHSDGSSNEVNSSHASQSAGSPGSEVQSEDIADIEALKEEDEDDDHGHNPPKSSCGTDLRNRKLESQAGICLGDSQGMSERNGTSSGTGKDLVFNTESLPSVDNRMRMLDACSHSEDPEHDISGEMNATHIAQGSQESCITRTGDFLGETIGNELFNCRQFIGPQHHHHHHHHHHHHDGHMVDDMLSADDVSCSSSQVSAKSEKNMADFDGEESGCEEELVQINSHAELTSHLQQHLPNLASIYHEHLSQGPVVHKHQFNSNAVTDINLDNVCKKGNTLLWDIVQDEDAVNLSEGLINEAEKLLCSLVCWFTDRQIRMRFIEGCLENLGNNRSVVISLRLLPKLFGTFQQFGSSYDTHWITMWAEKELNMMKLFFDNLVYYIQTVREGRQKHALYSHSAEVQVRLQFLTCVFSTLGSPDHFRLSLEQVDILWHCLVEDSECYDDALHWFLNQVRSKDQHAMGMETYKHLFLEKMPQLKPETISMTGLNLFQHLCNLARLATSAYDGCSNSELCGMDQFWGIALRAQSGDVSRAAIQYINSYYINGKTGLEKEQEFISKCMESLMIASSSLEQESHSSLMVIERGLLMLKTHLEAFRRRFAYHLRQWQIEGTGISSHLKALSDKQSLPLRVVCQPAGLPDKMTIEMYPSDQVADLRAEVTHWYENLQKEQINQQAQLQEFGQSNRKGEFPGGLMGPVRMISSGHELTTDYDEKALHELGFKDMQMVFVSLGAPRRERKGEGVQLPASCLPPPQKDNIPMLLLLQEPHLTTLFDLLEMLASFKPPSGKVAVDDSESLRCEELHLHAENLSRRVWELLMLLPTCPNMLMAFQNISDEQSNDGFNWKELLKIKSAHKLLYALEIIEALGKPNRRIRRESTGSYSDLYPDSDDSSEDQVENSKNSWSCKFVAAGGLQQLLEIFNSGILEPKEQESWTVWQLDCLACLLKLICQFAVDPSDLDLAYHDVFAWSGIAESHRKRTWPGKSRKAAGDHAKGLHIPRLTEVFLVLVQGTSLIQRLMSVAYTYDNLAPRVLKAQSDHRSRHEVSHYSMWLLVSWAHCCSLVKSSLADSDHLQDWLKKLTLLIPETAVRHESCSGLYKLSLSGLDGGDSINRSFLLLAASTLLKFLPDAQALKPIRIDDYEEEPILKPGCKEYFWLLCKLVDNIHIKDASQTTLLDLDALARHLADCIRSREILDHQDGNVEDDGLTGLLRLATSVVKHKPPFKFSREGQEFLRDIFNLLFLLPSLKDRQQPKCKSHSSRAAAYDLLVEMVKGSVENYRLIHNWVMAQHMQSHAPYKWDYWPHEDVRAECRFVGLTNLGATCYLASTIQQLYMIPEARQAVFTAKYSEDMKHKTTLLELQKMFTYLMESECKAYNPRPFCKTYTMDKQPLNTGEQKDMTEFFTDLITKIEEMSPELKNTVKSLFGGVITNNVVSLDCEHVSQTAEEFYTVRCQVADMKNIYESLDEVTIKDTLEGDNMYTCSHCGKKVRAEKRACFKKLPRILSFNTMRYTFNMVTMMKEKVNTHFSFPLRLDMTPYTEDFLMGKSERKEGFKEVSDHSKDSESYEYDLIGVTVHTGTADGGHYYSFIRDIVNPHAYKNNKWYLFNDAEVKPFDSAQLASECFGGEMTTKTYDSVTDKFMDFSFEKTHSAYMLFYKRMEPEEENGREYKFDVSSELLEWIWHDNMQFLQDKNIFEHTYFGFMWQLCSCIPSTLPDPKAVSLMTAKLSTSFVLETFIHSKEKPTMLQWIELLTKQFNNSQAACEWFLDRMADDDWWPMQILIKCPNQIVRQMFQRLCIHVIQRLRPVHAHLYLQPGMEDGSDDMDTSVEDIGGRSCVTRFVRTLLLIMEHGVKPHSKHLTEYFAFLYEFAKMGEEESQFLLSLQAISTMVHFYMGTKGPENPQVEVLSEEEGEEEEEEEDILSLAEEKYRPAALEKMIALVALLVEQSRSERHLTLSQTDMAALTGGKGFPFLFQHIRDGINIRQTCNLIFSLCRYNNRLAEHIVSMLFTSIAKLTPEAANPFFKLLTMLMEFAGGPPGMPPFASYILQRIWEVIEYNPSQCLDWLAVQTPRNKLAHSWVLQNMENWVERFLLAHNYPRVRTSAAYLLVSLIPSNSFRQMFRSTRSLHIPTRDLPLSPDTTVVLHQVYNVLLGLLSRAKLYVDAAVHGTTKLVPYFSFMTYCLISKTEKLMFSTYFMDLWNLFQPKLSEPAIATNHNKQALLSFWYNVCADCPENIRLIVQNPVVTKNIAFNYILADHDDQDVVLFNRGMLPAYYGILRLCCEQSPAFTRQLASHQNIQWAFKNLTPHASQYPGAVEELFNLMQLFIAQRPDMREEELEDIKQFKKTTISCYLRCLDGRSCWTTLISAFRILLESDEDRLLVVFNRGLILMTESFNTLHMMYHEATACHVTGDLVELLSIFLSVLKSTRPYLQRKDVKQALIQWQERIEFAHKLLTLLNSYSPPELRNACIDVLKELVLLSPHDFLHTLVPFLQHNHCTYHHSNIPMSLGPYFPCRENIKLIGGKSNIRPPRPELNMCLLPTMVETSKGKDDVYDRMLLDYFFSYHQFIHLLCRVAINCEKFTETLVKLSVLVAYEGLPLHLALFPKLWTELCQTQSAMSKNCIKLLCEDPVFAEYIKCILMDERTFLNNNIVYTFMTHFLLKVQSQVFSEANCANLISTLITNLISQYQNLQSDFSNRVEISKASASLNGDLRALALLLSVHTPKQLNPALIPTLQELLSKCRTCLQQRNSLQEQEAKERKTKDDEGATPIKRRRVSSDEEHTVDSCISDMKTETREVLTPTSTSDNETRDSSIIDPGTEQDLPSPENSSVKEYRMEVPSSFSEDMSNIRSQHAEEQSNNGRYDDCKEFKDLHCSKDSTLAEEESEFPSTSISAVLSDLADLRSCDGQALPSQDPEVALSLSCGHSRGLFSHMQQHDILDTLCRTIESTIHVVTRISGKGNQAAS

Cl.O=C(CCl)N1CCCC(c2ncc[nH]2)C1 (stereo not given)
inactive: USP34 0.00166 | USP36 0.0764 | USP38 -0.0133 | USP39 0.00979 | USP4 0.124
